High-throughput results from PubChem.
KCC2 mod – modulators of human KCC2 chloride dependent transport; B-score of Tl+ flux slope (higher = more flux/activation; lower = inhibition) at 10 µM; Q9H2X9; AID 1456; KCC2 cells, thallium flux FluoZin-2 fluorescence; actives 2.2% (n = 190,000);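 active = thallium flux slope and its plate-corrected score both differing from the plate sample mean at a set confidence after two filtering rounds, in either direction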;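 also: slope of fluorescence scaled to starting intensity during 10 to 20 s after thallium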
EP2 modulator – modulators of human EP2 prostaglandin E2 receptor; induction, % at 25 µM; actives 0.83% (n = 260,000); EP2-expressing cells, cAMP HTRF FRET, PGE2 co-stimulation; AID 940;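 active = compounds whose cAMP rise, as percent of the full-agonist control response, exceeds 60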;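 also: rat C6 glioma line stably carrying human EP2 under a CMV promoter; the protocol text gives 20 µM as final concentration; 100% = response of wells given 1 µM PGE2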
Target sequence (P43116 whole entry, looked up): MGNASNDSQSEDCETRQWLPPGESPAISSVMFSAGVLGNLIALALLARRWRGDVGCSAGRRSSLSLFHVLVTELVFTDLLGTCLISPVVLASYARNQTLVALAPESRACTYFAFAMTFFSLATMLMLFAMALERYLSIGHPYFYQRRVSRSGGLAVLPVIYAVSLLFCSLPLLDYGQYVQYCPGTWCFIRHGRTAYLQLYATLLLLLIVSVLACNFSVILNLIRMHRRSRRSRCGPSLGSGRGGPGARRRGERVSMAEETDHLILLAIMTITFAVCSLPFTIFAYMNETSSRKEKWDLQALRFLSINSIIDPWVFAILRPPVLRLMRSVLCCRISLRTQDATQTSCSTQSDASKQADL
S1P3 antagonist – antagonists of human S1P3 receptor. CHO S1P3 NFAT-BLA reporter, FRET fluorescence, antagonist mode. Q99500. inhibition, % at 4.98 µM. actives 0.27% (n = 170,000). AID 485;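 active = inhibition above the plate cutoff, the mean inhibition of test wells on that plate plus 3 SD, cut at about 28% in these data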;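 also: cells challenged with S1P at its EC80 of 0.8 µM; blue over green emission ratio from cleaved BLA substrate after 4 h stimulation; 0% = S1P-stimulated wells and 100% = unstimulated DMSO-only wells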
EP2 antag – EP2 receptor (human) inhibition; P43116; C6 glioma cells expressing human EP2, cAMP TR-FRET; cells stimulated with saturating PGE2; inhibition, % at 25 µM; actives 0.52% (n = 260,000);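 active = percent inhibition above 40 after rounding to a whole number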;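 also: rat C6 glioma host cells with rolipram phosphodiesterase inhibitor present; the protocol text gives 20 µM as final concentration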
* hit, by the source's call; ! = a repeat was not active. Rows were chosen to be rich in hits. Some 3.1% of all compounds tested hit in one or more screens of this group.

Screening CC1(C)CC(=O)C2=C(C1)Nc1ncnn1C2c1ccc2ccccc2c1 (configuration not stated) returned EP2 modulator -21 and EP2 antag 11.
For COc1ccc2[nH]c(=O)c(C(c3nnnn3CC3CCCO3)N(C)C3CCCCC3)cc2c1 (configuration not stated) the results were EP2 modulator -23 and EP2 antag 7.
`O=C1/C(=C/c2cccnc2)Sc2ccccc21` gave KCC2 mod 0.39, EP2 modulator -34 and EP2 antag 49*.
For COc1ccccc1N1CCN(Cc2cc(Br)c(O)c3ncccc23)CC1 the results were KCC2 mod 7.2*, EP2 modulator -4, S1P3 antagonist 16 and EP2 antag 10.
For COc1cc(/C=C2/C(=O)NN(c3cccc(C)c3)C2=O)ccc1OC(=O)c1ccco1 the results were KCC2 mod 0.61, EP2 modulator -22, S1P3 antagonist 10 and EP2 antag 41*.
Screening C=CCNc1nc(N)c(C(=O)Nc2cc(C)on2)s1 returned EP2 modulator -4, S1P3 antagonist -10 and EP2 antag 46*.
`CCCCCN=C(N)N/N=C/c1c[nH]c2ccc(OC)cc12` gave EP2 modulator 15 and EP2 antag 136*!.
Screening CC1CCCN(c2nc3c(c(=O)[nH]2)CN(Cc2ccccc2O)CC3)C1 (configuration not stated) returned EP2 modulator -57 and EP2 antag 4.
Screening O=C(N/N=C/c1ccc2cccc(OCc3ccccc3)c2n1)c1ccc(Br)cc1 returned KCC2 mod 11*, EP2 modulator -79 and EP2 antag 16.
Cc1ccc2cc(C(c3nnnn3Cc3ccccc3)N3CCCC(C)C3)c(=O)[nH]c2c1C (configuration not stated) was read as EP2 modulator -28 and EP2 antag 11.
CC(=O)Nc1ccc(NC(=O)c2ccc(-c3ccc(Cl)cc3)o2)cc1 was read as EP2 modulator -29 and EP2 antag 7.
For C[C@H](Oc1ccc(Oc2cnc3ccc(Cl)cc3n2)cc1)C(=O)O the results were EP2 modulator 9 and EP2 antag 46*.
`c1ccc(-c2nnc(CN3CCN(C(c4ccccc4)c4ccccc4)CC3)o2)cc1` gave KCC2 mod 0.35, EP2 modulator 61*, S1P3 antagonist -21 and EP2 antag 10.
Cc1c(NC(=O)Nc2ccccc2Cl)c(=O)n(-c2ccccc2)n1C was read as KCC2 mod -0.091, EP2 modulator 24, S1P3 antagonist -1 and EP2 antag 5.
O=S(=O)(c1cccs1)N1CN(Cc2ccccc2)c2nc3ccccc3nc21 was read as EP2 modulator 30 and EP2 antag 14.
C[C@H]1C[C@@H]2[C@@H]3CCC4=CC(=O)C=C[C@@]4(C)[C@@]3(F)[C@H](O)C[C@@]2(C)[C@]1(O)C(=O)COP(=O)(O)O was read as EP2 modulator 14 and EP2 antag 42*.
Screening CC1CC(C)CN(C(=O)/C(=C\c2ccccc2)c2ccccc2)C1 (configuration not stated) returned KCC2 mod -1.2, EP2 modulator 63*, S1P3 antagonist -4 and EP2 antag 2.
C=CCn1c(O)c(N=NC(=O)OC(C)(C)C)c2ccccc21 was read as KCC2 mod 17*, EP2 modulator 11, S1P3 antagonist 5 and EP2 antag 2.
O=C(O)C1CCCN(S(=O)(=O)c2ccc(Br)s2)C1 (configuration not stated) was read as KCC2 mod 1, EP2 modulator 5, S1P3 antagonist -5 and EP2 antag 6.
`CCOc1ccc(OCC)c(-c2c(=O)n(OCc3ccccc3Br)c3ccccc3[n+]2[O-])c1` gave EP2 modulator 64* and EP2 antag 5.
For COc1cc(/C=C2/SC(=S)N(C(C)C(=O)O)C2=O)cc(Br)c1O (configuration not stated) the results were EP2 modulator -13 and EP2 antag 14.
For COC(=O)Sc1nnc(-c2ccc(Br)cc2)o1 the results were EP2 modulator 34, S1P3 antagonist -5 and EP2 antag 45*.
For Cc1ccccc1OCC(=O)Nc1ccc(N2CCN(C(=O)c3cccs3)CC2)cc1 the results were EP2 modulator -47 and EP2 antag 9.
`COC(=O)[C@H]1[C@@H]2C[C@H]3c4[nH]c5ccccc5c4CCN3C[C@H]2CC[C@@H]1OS(=O)(=O)O` gave EP2 modulator 10 and EP2 antag 48*.
CCOCCCNC(=O)C1CCCN(S(=O)(=O)c2ccc(OC)cc2)C1 (configuration not stated) was read as EP2 modulator 1 and EP2 antag 12.
Screening c1ccc(C[n+]2cccc(-c3cc4ccccc4[nH]3)c2)cc1 returned EP2 modulator -32 and EP2 antag 59*.
Cc1c(CCOC(=O)C23CC4(C)CC(C)(CC(C)(C4)C2)C3)sc[n+]1CC(=O)c1ccccc1 was read as KCC2 mod 1.9, EP2 modulator -101, S1P3 antagonist -14 and EP2 antag 28.
